SMILES strings stand for the structures. A number with no mark means an inactive call.

The test system of this test is Vero E6 infected with SARS-CoV-2. The test can be described thus: inhibition of SARS-CoV-2 cytopathic effect; higher = more antiviral protection, active = above 15. Conditions: 48 h. (Cytopathic effects are the visible damage that an infection or toxin causes in cultured cells.)

As for `C=CC(=O)N1CCN(C(=O)CNc2cc(I)c(Cl)cc2O)CC1` [K-Ras(G12C)-inhibitor-12], the “inhibition of SARS-CoV-2 cytopathic effect” value (from here on “inhibition”) is 3.63% (1 nM); 2.32% (8.33 nM); 7.62% (100 nM); 24.7% (active) (833.33 nM); 30.4% (active) (10000 nM).
On the same counts, the results for `C[C@@H](N)Cc1c[nH]c2ccc(O)cc12` [alpha-methylserotonin] are -0.1%, -1.31%, -1.23%, -0.05% and -3.72%.
Taken in the same sequence, the figures for `C=C(c1ccc(C(=O)O)cc1)c1cc2c(cc1C)C(C)(C)CCC2(C)C` [bexarotene] were -0.21%, -0.07%, 0.42%, 0.85% and 0.03%.
In the case of `C=CC(=O)Nc1cccc(Oc2nc(Nc3ccc(N4CCN(C)CC4)cc3)ncc2Cl)c1`, the “inhibition” value (1 nM) is -1.99%; the “inhibition” value (8.33 nM) is 1.76%; the “inhibition” value (100 nM) is -2.31%; the “inhibition” value (833.33 nM) was -12.8%; the “inhibition” value (10000 nM) is -1.76%.
On to `O=[N+]([O-])/N=C1\NCCN1Cc1ccc(Cl)nc1` [imidacloprid], for which the “inhibition” value is, setting by setting: (1 nM) 0.83%; (8.33 nM) 5.02%; (100 nM) 6.8%; (833.33 nM) 5.42%; (10000 nM) 3.01%.
Taken in the same sequence, the figures for `C[C@@H](c1ncncc1F)[C@](O)(Cn1cncn1)c1ccc(F)cc1F` [voriconazole] were 0.72%, 2.08%, -2.48%, -0.46% and 1.37%.
Turning to `CN(C)CCC=C1c2ccccc2CCc2ccccc21` [amitriptyline], the “inhibition” value (1 nM) is -2.51%; the “inhibition” value (8.33 nM) is -0.51%; the “inhibition” value (100 nM) is 5.58%; the “inhibition” value (833.33 nM) was 1.84%; the “inhibition” value (10000 nM) was -2.45%.
For `c1ccc(Oc2cccnc2)cc1`, the “inhibition” value by setting is: (1 nM) 2.35%; (8.33 nM) 1.64%; (100 nM) 1.02%; (833.33 nM) 2.24%; (10000 nM) 1.23%.
Taken in the same sequence, the figures for `C[C@@H](Oc1ccc2[nH]nc(/C=C/c3cnn(CCO)c3)c2c1)c1c(Cl)cncc1Cl` were -0.14%, -0.97%, -1.04%, -13.8% and -14.7%.
On the same counts, the results for `CC(=O)Oc1cccc(C(=O)O)c1OC(C)=O` [dipyrocetyl] are -0.44%, -1.4%, 2.59%, -0.15% and 5.25%.
Taken in the same sequence, the figures for `NCCS` [cysteamine] were 1.07%, 0.1%, 0.28%, -1.61% and -4.62%.
In the case of `N=C(N)NCCC[C@@H](N)C(=O)N[C@@H](CCCNC(=N)N)C(=O)N1CCC[C@H]1C(=O)N1C[C@H](O)C[C@H]1C(=O)NCC(=O)N[C@@H](Cc1cccs1)C(=O)N[C@@H](CO)C(=O)N1Cc2ccccc2C[C@@H]1C(=O)N1[C@H](C(=O)N[C@@H](CCCNC(=N)N)C(=O)O)C[C@@H]2CCCC[C@@H]21` [icatibant-acetate], the “inhibition” value runs as follows: (1 nM) -2.62%; (8.33 nM) -4.61%; (100 nM) -4.27%; (833.33 nM) 2.14%; (10000 nM) 1.26%.
As for `NCC(=O)O`, the “inhibition” value (1 nM) is 1.39%; the “inhibition” value (8.33 nM) was -0.35%; the “inhibition” value (100 nM) is 1.12%; the “inhibition” value (833.33 nM) is -1.32%; the “inhibition” value (10000 nM) is 0.49%.
As to `Cc1ccc(Cl)cc1N(CC(=O)Nc1c(F)cccc1F)S(C)(=O)=O`, the “inhibition” value was 2.5% (1 nM); -2.01% (8.33 nM); -1.24% (100 nM); 0.27% (833.33 nM); -0.21% (10000 nM).
Taken in the same sequence, the figures for `CN1CCN(c2c(F)cc3c(=O)c(C(=O)O)cn4c3c2SCC4)CC1` [rufloxacin] were 0.11%, -1.78%, 0.94%, 1.64% and -3.47%.
For `O=C(O)C[C@H]1CC[C@H](c2ccc(NC(=O)c3nnc(Nc4ccc(F)c(F)c4)o3)cc2)CC1`, the “inhibition” value is -0.14% (1 nM); -0.74% (8.33 nM); 0.13% (100 nM); -2.59% (833.33 nM); -0.04% (10000 nM).
For `Cc1c(C)c2c(c(C)c1O)CCC(C)(C)O2`, the “inhibition” value runs as follows: (1 nM) 0.77%; (8.33 nM) -0.34%; (100 nM) 2.33%; (833.33 nM) 4.37%; (10000 nM) -5.56%.
Taken in the same sequence, the figures for `CN[C@@H](C)C(=O)N[C@H](C(=O)N1CCC[C@H]1c1nc(C(=O)c2ccc(F)cc2)cs1)C1CCCCC1` were 1.96%, 2.97%, 0.97%, -3.07% and -4.24%.
In the case of `COc1nc(C)nc(Cl)c1NC1=NCCN1` [moxonidine], the “inhibition” value reads like this: (1 nM) -0.54%; (8.33 nM) 1.98%; (100 nM) -1.9%; (833.33 nM) -2.44%; (10000 nM) -1.74%.
Consider `C[C@H]1C[C@@H]2[C@H]([C@@H](O)C[C@@]3(C)[C@H]2CC[C@]3(O)C(=O)CO)[C@@]2(C)C=CC(=O)C=C12` [methylprednisolone], for which the “inhibition” value was 0.61% (1 nM); 3.49% (8.33 nM); -1.8% (100 nM); 0.94% (833.33 nM); 0.36% (10000 nM).
